Results published in PubChem BioAssay (NCI).
This is part of a sample that, as a whole, favours compounds with a hit. Of some 83,000 tested, about 20% had one in any assay.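 Assay: single dose, 48 h. Readout: percent growth (0 = no net growth; negative = cell death). Active: <10.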 Unmarked numbers belong to inactive results. Calls of active or inactive are those of the source.

Legend:
Assay in all cases: NCI-60 one-dose screen, 48 h (100 = growth as untreated, 0 = no growth, -100 = all killed)
Conditions in all cases: 10 µM unless noted
[1] = test system: RPMI-8226 leukemia
[2] = test system: OVCAR-8 ovarian
[3] = test system: OVCAR-5 ovarian
[4] = test system: OVCAR-4 ovarian
[5] = test system: SK-OV-3 ovarian
[6] = test system: IGROV1 ovarian
[7] = test system: OVCAR-3 ovarian
[8] = test system: HS 578T breast
[9] = test system: NCI/ADR-RES ovarian
[10] = test system: T-47D breast
[11] = test system: BT-549 breast
[12] = test system: MDA-MB-435 melanoma
[13] = test system: SW-620 colon
[14] = test system: MCF7 breast
[15] = test system: HCT-116 colon
[16] = test system: HCC-2998 colon
[17] = test system: KM12 colon

Compound	growth [1]	growth [2]	growth [3] [%]	growth [4]	growth [5]	growth [6]	growth [7]	growth [8]	growth [9]	growth [10]	growth [11] [%]	growth [12]	growth [13]	growth [14]	growth [15]	growth [16] [%]	growth [17]
CN(C)C1=NCCN1	95.2%	104%	104	114%	109%	104%	104%	106%	106%	110%	97.5	110%	106%	97.2%	98.7%	101	100%
CCC[S@@](=O)c1ccc2nc(NC(=O)OC)[nH]c2c1	95%	77.1%	102	98.9%	63.6%	91.3%	93.5%	91.2%	91.5%	78.1%	79.1	16.6%	71%	61.9%	79.6%	90	65.6%
COc1cc2c(Nc3ccc(NC(=O)Nc4ccc(Cl)c(C(F)(F)F)c4)c(Cl)c3)ncnc2cc1OCCCN1CCN(C)CC1	-39% (active)	13%	31	-9.14% (active)	20.4%	-2.58% (active)	11%	-8.65% (active)	93.3%	22.2%	21.6	-71.2% (active)	-85.4% (active)	-77.4% (active)	-73.2% (active)	20.2	-55.1% (active)
CN1CCN(/C=C2\CC(C(=O)NCc3ccc(Cl)cc3Cl)NC2=O)CC1 (stereo unspecified)	93.9%	99.1%	110	110%	107%	109%	108%	103%	107%	113%	136	119%	98%	103%	110%	101	103%
COc1ccc(/C=C(/C(=O)N2CCN(Cc3ccccc3)CC2)c2cc(OC)c(OC)c(OC)c2)cc1O	66.9%	80.1%	99.9	90.3%	65.5%	68.4%	30.8%	65.1%	71.7%	77.2%	77.2	1.04% (active)	45.6%	20.9%	32%	95.8	55.9%
N#CC1C(c2ccc(Cl)cc2)=Nc2c(c(-c3ccccc3)nn2-c2ccccc2)C12C(=O)Nc1ccc(Cl)cc12 (stereo unspecified)	24.7%	64.6%	65.2	34.4%	68.6%	42.1%	49.7%	51.4%	67.6%	46.7%	50	34.5%	42.1%	28.4%	26.2%	55.2	26.1%
COc1ccc2[nH]c(=O)c(/C=C/C(=O)c3ccccc3OC)cc2c1	5.61% (active)	1.18% (active)	12.1	50.8%	6.12% (active)	14.5%	8.25% (active)	8.33% (active)	10.4%	-2.02% (active)	18.9	-10% (active)	8.4% (active)	10%	16%	23.1	4.37% (active)
Cc1ccc(C2CC(c3ccc(Nc4nc(NCCO)nc(NCCO)n4)cc3)=NN2c2ccc(Cl)cc2)cc1 (stereo unspecified)	47.5%	66%	99	63.9%	98.6%	82.6%	45.7%	72.8%	80.4%	53.1%	79	61.5%	80.4%	27.6%	41.2%	64.1	52.4%
C/C(=C\c1cnc(C)s1)[C@@H]1C[C@@H]2O[C@@H]2CCC[C@H](C)[C@H](O)[C@@H](C)C(=O)C(C)(C)[C@@H](O)CC(=O)O1	23.2%	48%	38.9	52.5%	24.4%	38.7%	2.54% (active)	39.1%	6.61% (active)	33.6%	39.4	4.21% (active)	34.8%	17.1%	18.4%	18.6	24.6%
CC1(C)CC[C@]2(c3nnc(-c4ccncc4)o3)CC[C@]3(C)C(=CC[C@@H]4[C@@]5(C)CCC(=O)C(C)(C)[C@@H]5CC[C@]43C)[C@@H]2C1	62.4%	81.1%	99.9	89.2%	104%	93.2%	80.8%	98.6%	97.2%	65.9%	80.3	79.6%	85.2%	64.6%	61.3%	94.8	93.8%
C[C@]12CC[C@@H]3c4ccc(O)cc4CC[C@H]3[C@@H]1C[C@H](O)C2	79.7%	82.7%	116	87%	82.7%	79.2%	73.2%	57.6%	70.9%	96.9%	79.1	0.155% (active)	33.9%	61%	49.1%	87.6	76.3%
N#Cc1ccc(Oc2ccc3ccc(=O)oc3c2)cc1	81.5%	87.2%	104	109%	112%	121%	117%	93.4%	107%	94.5%	110	120%	96.5%	97.3%	91.5%	104	96.2%
C=C1C(=O)O[C@H]2[C@H]1CC/C(COC(=O)CCCCC(=O)OC/C1=C/CC[C@@]3(C)O[C@H]3[C@H]3OC(=O)C(=C)[C@@H]3CC1)=C\CC[C@@]1(C)O[C@@H]21	5.66% (active)	49.7%	115	82.3%	85.6%	39.4%	18.6%	82.7%	87.5%	38.6%	61.1	56.2%	25.1%	21.3%	3.28% (active)	100	90.6%
CC(=O)c1cc2c(N)c(C(=O)Nc3ccccn3)sc2nc1C	99.2%	103%	89.4	99.4%	48.3%	92.8%	92.2%	74.2%	94.7%	94.5%	98.6	5.72% (active)	96.9%	73.2%	93.3%	84.6	89.3%
CC1CCCN(CCCCCOc2ccc3oc4ccccc4c(=O)c3c2)C1 (stereo unspecified)	50.7%	77.5%	79.4	83.1%	99.7%	67.3%	77.9%	77.8%	73.3%	65.4%	74.3	46%	70.1%	63.1%	52.7%	85.3	64.3%
CCCCn1c2cc(OCc3cn(-c4ccc(Cl)cc4)nn3)ccc2c2ccnc(C)c21	-34.3% (active)	29.7%	39.5	18.2%	52.9%	39.3%	30.1%	54.2%	28%	22.2%	61.7	60.2%	34.2%	25.8%	8.91% (active)	43.8	41.9%
CC1=C/C(=N\N=C2/C=C(C)CC(C)(C)C2)CC(C)(C)C1	102%	95.2%	107	106%	97%	103%	112%	103%	104%	97.3%	112	108%	106%	102%	98.1%	94.5	107%
COc1cccc(NC(=O)Nc2ccc(Oc3ncnc4[nH]c(C)c(C)c34)cc2)c1	72.4%	77%	129	99.2%	107%	52%	103%	84.8%	83.5%	95.2%	99.6	100%	81.7%	40.9%	81.6%	103	52.2%
